Consider 24 targets from the supplement of paper PMC10849652.

Of roughly 8,800 targets only a part is listed; those with a hit were picked by preference. About 0.5% of all pairs of compound and target were hits. A number with no mark means an inactive call.

Holding throughout (test): log2 fold change, soluble protein after heating vs DMSO (PISA); higher = thermal stabilisation; K562 lysate, 10 uM; active = over 0.2 and 3.5 SD of the protein, either way, in both replicates (recomputed)
Compound in assay [1]: C1=CC=C(C=C1)[C@H](COC2=CC3=C(C=C2)NC(=O)N3)NC(=O)C4=CC=CN(C4=O)CC5=CC(=C(C=C5)F)F
The method in brief:
(§1)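 Soluble protein was defined as the supernatant remaining after 21,000xg for 90 min, following pooling of heated aliquots and adjustment to 0.5% NP-40 at 4°C. Before that, crude K562 extract at 1 mg/mL protein in PBS pH 7.4 with 1 mM MgCl2 was treated with 10 μM compound for 30 min and heated for 3 min across 48°C-58°C. Quantification used TMTpro 16plex LC-MS/MS with channel sums equalised, and values are log-two fold changes in thermal stability relative to solvent controls from duplicates.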

Compound in assay [2]: CC1=C(SC2=C1C(=N[C@H](C3=NN=C(N32)C)CC(=O)N)C4=CC=C(C=C4)Cl)C
An outline of the steps:
as §1

Compound in assay [3]: CC1=C2C(=CC=C1)N=C(N(C2=O)C3=CC=CC=C3C)CN4C=NC5=C(N=CN=C54)N
An outline of the steps:
as §1

Compound in assay [4]: Cc1sc2c(c1C)C(c1ccc(Cl)cc1)=N[C@@H](CC(=O)OC(C)(C)C)c1nnc(C)n1-2
The method in brief: as §1

Compound in assay [5]: c1ccc([C@@H]2C[C@H]2NC2CCNCC2)cc1
The method in brief: as §1

Sequence of UniProt Q6ZU80 (Q6ZU80 whole entry, looked up): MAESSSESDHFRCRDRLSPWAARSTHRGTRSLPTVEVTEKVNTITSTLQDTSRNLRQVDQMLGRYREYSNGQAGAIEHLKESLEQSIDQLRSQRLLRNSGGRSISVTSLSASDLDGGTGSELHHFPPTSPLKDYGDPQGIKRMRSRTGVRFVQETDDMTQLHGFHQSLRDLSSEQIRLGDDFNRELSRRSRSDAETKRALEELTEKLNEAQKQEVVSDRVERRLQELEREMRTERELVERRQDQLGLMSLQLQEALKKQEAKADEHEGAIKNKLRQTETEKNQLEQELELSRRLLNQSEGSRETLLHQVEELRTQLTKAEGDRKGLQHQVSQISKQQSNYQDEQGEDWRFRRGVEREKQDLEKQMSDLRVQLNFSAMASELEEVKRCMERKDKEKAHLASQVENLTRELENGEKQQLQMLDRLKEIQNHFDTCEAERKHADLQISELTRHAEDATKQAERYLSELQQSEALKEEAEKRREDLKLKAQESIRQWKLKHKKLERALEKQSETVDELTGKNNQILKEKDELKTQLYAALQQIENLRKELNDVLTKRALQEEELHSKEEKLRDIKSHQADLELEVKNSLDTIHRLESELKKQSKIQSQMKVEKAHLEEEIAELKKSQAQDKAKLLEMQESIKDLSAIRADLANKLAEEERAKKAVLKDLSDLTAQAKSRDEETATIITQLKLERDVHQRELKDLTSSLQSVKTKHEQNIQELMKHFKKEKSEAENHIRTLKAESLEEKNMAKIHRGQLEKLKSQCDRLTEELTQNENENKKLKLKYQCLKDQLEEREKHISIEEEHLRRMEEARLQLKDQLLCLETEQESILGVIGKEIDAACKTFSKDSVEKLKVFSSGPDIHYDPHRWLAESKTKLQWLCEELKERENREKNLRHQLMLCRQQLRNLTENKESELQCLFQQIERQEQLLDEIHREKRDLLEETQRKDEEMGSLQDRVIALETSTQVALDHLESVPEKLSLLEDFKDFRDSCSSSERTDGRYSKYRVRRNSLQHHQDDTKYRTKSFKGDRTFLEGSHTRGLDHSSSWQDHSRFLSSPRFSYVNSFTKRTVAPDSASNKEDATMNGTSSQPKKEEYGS
Sequence of UniProt O95352 (O95352 whole entry, looked up): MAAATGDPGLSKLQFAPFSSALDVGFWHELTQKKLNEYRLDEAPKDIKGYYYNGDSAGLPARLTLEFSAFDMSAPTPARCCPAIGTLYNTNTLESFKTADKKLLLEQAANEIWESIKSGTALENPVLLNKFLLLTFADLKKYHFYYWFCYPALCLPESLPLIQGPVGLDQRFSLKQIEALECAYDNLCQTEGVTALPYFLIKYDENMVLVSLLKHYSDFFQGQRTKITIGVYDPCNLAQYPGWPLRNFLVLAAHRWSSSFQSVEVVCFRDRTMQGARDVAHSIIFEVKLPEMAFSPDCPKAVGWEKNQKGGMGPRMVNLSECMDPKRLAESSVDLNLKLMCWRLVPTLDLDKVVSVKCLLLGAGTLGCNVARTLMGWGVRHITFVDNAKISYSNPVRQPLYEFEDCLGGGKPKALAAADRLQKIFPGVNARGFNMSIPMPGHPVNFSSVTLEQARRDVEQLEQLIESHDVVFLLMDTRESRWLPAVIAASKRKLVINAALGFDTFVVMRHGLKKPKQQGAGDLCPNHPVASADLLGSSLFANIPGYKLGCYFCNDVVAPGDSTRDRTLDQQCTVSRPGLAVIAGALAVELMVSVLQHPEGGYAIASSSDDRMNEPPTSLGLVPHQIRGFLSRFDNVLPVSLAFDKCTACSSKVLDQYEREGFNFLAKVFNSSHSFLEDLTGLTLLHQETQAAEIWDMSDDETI
Sequence of UniProt Q6P4E1 (Q6P4E1 whole entry, looked up): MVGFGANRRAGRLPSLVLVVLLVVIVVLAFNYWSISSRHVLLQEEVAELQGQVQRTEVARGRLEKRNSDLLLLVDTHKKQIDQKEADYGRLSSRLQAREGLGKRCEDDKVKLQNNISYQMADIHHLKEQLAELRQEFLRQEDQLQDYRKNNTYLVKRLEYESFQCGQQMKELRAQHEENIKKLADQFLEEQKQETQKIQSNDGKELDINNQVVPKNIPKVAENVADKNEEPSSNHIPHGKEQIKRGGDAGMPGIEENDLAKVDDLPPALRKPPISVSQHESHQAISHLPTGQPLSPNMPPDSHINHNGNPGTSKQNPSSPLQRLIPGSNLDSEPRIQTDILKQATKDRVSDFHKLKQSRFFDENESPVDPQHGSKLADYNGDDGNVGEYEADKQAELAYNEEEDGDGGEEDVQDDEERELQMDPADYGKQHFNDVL
Sequence of UniProt Q8TDI0 (Q8TDI0 whole entry, looked up): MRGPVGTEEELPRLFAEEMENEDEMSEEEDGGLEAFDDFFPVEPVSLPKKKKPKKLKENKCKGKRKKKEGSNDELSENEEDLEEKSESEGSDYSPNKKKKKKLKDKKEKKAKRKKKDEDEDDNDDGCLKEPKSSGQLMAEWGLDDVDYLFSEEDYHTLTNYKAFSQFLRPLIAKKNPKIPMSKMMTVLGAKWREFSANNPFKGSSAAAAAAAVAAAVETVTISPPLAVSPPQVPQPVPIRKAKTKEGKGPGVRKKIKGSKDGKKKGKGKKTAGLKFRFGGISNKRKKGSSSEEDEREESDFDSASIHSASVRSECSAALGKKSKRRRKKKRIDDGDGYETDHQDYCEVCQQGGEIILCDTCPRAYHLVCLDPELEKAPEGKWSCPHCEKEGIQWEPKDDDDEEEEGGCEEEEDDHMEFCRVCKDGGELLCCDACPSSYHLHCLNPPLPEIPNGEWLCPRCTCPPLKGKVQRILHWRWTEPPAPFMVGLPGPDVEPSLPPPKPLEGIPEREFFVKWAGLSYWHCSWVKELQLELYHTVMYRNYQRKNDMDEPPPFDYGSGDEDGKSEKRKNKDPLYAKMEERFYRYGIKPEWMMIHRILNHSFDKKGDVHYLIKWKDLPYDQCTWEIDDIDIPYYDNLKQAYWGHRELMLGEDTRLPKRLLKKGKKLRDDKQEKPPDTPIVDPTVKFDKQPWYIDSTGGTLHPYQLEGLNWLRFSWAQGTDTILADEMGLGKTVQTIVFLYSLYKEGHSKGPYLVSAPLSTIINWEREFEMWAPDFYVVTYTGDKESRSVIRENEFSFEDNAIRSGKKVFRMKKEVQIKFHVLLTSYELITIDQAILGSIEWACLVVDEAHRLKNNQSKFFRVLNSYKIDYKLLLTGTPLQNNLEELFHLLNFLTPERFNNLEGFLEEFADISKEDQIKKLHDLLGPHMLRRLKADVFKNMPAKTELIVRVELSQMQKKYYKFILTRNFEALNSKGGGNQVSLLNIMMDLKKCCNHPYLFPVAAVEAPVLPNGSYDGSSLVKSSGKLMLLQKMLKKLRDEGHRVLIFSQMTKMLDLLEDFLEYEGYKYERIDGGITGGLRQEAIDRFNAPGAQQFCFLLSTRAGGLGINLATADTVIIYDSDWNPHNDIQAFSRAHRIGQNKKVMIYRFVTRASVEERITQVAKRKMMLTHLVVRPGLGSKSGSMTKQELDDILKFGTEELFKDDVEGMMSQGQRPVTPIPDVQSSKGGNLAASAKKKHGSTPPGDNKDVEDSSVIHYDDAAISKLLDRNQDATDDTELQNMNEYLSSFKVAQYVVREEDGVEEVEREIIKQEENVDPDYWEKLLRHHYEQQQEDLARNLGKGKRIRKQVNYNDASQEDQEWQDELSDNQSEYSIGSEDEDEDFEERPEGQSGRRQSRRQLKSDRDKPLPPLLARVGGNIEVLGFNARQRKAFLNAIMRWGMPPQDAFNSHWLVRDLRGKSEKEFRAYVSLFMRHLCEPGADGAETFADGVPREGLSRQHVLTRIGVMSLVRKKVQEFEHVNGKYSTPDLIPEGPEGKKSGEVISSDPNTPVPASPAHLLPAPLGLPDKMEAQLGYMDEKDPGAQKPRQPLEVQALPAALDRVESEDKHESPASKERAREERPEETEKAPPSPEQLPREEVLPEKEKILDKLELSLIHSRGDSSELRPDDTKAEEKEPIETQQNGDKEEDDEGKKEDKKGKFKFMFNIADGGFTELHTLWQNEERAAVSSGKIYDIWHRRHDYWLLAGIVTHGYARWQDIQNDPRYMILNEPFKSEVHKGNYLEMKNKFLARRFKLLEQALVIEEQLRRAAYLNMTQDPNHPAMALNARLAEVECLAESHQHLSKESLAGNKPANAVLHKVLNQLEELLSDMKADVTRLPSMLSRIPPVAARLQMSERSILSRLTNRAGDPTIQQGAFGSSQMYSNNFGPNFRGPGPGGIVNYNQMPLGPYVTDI
Sequence of UniProt Q96SZ6 (Q96SZ6 whole entry, looked up): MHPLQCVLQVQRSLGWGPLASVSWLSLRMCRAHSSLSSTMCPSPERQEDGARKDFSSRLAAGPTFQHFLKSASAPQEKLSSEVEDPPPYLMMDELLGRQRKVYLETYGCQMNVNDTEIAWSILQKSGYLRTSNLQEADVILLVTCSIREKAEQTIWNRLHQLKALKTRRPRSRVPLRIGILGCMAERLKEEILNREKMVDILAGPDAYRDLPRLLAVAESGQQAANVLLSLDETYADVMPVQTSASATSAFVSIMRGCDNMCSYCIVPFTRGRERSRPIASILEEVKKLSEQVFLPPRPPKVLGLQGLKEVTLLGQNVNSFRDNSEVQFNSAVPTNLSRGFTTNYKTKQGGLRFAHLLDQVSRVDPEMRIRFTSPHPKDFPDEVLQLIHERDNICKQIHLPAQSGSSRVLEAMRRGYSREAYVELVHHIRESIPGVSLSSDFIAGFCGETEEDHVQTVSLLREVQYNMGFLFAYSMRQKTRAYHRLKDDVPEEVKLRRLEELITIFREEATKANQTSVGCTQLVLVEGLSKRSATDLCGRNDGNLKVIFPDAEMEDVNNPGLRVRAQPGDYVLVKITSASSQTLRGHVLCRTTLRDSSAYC
Sequence of UniProt Q9Y6H1 (Q9Y6H1 whole entry, looked up): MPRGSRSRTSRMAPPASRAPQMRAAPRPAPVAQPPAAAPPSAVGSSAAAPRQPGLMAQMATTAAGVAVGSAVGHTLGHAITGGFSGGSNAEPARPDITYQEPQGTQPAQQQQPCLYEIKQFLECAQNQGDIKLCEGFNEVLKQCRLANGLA
Sequence of UniProt O15155 (O15155 whole entry, looked up): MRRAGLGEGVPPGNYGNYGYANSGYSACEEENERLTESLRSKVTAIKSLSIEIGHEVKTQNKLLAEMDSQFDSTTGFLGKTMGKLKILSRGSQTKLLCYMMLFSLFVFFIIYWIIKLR

Turning to CDK5 (UniProt Q00535), the log2 fold change in assay [1] was -0.01; in assay [2] it was -0.03; in assay [3], -0.021; in assay [4], 0.002; in assay [5], -0.02.

Turning to CCDC22 (UniProt O60826), the log2 fold change was -0.009 in assay [1]; 0 in assay [2]; -0.044 in assay [3]; 0.053 in assay [4]; 0.032 in assay [5].

As for BLOC1S6 (UniProt Q9UL45), the log2 fold change in assay [1] was -0.078; in assay [2], 0.035; in assay [3] it was -0.04; in assay [4], -0.046; in assay [5], 0.021.

For CASC4 (UniProt Q6P4E1), the log2 fold change was -0.008 in assay [1]; 0.027 in assay [2]; 0.039 in assay [3]; -0.015 in assay [4]; -0.055 in assay [5].

On to CDK13 (UniProt Q14004), for which the log2 fold change in assay [1] was -0.091; in assay [2], -0.031; in assay [3] it was -0.052; in assay [4] it was 0.049; in assay [5], 0.052.

Take BCR (UniProt P11274): the log2 fold change in assay [1] was -0.03; in assay [2], 0.005; in assay [3] it was -0.014; in assay [4] it was 0.007; in assay [5] it was 0.027.

For the target CHCHD2 (UniProt Q9Y6H1), the log2 fold change in assay [1] is -0.123; in assay [2] it was -0.043; in assay [3], -0.015; in assay [4], 0.062; in assay [5] it was -0.01.

Turning to C1orf112 (UniProt Q9NSG2), the log2 fold change in assay [1] was 0.066; in assay [2], -0.011; in assay [3], -0.007; in assay [4] it was 0.066; in assay [5], -0.345.

For CDK5RAP1 (UniProt Q96SZ6), the log2 fold change was 0.266 (active) in assay [1]; -0.117 in assay [2]; 0.05 in assay [3]; -0.023 in assay [4]; -0.004 in assay [5].

For CAMK2B (UniProt Q13554), the log2 fold change in assay [1] was 0.036; in assay [2], -0.052; in assay [3] it was -0.032; in assay [4], -0.056; in assay [5] it was -0.091.

With CDC16 (UniProt Q13042), the log2 fold change in assay [1] is -0.038; in assay [2] it was 0.027; in assay [3], 0.025; in assay [4], 0.03; in assay [5] it was 0.021.

For CHCHD1 (UniProt Q96BP2), the log2 fold change is -0.026 in assay [1]; 0.024 in assay [2]; -0.04 in assay [3]; -0.091 in assay [4]; 0.627 (active) in assay [5].

In the case of C18orf25 (UniProt Q96B23), the log2 fold change in assay [1] is 0.013; in assay [2] it was -0.035; in assay [3] it was 0.043; in assay [4], 0.017; in assay [5], -0.033.

As for CAPNS1 (UniProt P04632), the log2 fold change in assay [1] was 0; in assay [2] it was -0.041; in assay [3], -0.067; in assay [4] it was 0.057; in assay [5], -0.014.

As for ATG10 (UniProt Q9H0Y0), the log2 fold change in assay [1] was 0.008; in assay [2] it was 0; in assay [3], -0.057; in assay [4] it was 0.047; in assay [5], 0.076.

For BET1 (UniProt O15155), the log2 fold change in assay [1] is -0.053; in assay [2] it was 0.013; in assay [3], 0.032; in assay [4], 0.038; in assay [5], 0.009.

In the case of CCNH (UniProt P51946), the log2 fold change was -0.028 in assay [1]; -0.004 in assay [2]; 0.022 in assay [3]; -0.039 in assay [4]; -0.01 in assay [5].

For the target BCKDHB (UniProt P21953), the log2 fold change was 0.027 in assay [1]; 0.023 in assay [2]; 0.09 in assay [3]; 0.074 in assay [4]; 0.119 in assay [5].

On to CDKN1B (UniProt P46527), for which the log2 fold change in assay [1] was 0.059; in assay [2] it was -0.038; in assay [3], 0.146; in assay [4] it was 0.101; in assay [5], 0.02.

CHD5 (UniProt Q8TDI0): the log2 fold change in assay [1] is -0.039; in assay [2], 0.003; in assay [3], -0.002; in assay [4] it was 0.085; in assay [5] it was 0.032.

Turning to ATG7 (UniProt O95352), the log2 fold change in assay [1] is 0.014; in assay [2] it was 0.003; in assay [3] it was 0.028; in assay [4], -0.014; in assay [5], 0.044.

On to ATP6V0A2 (UniProt Q9Y487), for which the log2 fold change was -0.011 in assay [1]; -0.017 in assay [2]; 0.026 in assay [3]; -0.015 in assay [4]; -0.114 in assay [5].

With CEP128 (UniProt Q6ZU80), the log2 fold change in assay [1] is -0.38; in assay [2], 0.338; in assay [3] it was -0.023; in assay [4], -0.125; in assay [5] it was -0.507.

For CHCHD4 isoform 2 (UniProt Q8N4Q1), the log2 fold change in assay [1] was 0.04; in assay [2], -0.076; in assay [3], -0.101; in assay [4] it was -0.189; in assay [5], -0.168.
